Screening results deposited in PubChem BioAssay by National Center for Advancing Translational Sciences (NCATS).
HP1b binding inh – inhibitors of HP1-beta chromodomain binding to methylated histone tails. P83916. AlphaScreen HP1-beta / biotin-H3K9me3 peptide binding. Potency, µM (doses to about 114 µM), for the others: at the highest dose activity change, negative = inhibition, most hits filed as inhibitors. 390,000 tested, 0.56% active; note: nearly all actives have a fitted effect of over 70% in size
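AlphaScreen: HP1-beta (50 nM) preformed 30 min with biotin-H3(1-18)K9me3 peptide (50 nM) in PBS pH 7.4, 0.01% Tween-20. Compound added for 30 min at RT, then streptavidin donor/nickel chelate acceptor beads (10 ug/mL) for 30 min.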
G9a inh – blocks human histone lysine methyltransferase G9a; G9a H3K9 monomethylation, AlphaScreen, 2 h; Potency, µM (highest dose often 102 µM), inactives show at the top dose activity, negative = inhibition, actives largely listed as inhibitors; 350,000 tested, 8.8% active; AID 504332; note: % is set by controls: 0 for no effect and ±100 for the full control effect; nearly all actives have a fitted effect of over 75% in size
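G9a (20 nM) was preincubated 15 min with compound, then reacted 2 h at room temperature with 500 nM biotin-H3K9 peptide and 20 µM SAM. Monomethyl-H3K9 detected by AlphaScreen using anti-H3K9me1 antibody.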
GLS inh – inhibitors of human glutaminase (GLS) | GLS enzymatic activity, qHTS titration | 410,000 tested, 0.21% active | O94925 | Potency, µM (highest dose often 45.5 µM), inactives show top-dose activity change, negative = inhibition, usual class: inhibitors; note: % is set by controls: 0 for no effect and ±100 for the full control effect
Target sequence (O94925 whole entry, looked up): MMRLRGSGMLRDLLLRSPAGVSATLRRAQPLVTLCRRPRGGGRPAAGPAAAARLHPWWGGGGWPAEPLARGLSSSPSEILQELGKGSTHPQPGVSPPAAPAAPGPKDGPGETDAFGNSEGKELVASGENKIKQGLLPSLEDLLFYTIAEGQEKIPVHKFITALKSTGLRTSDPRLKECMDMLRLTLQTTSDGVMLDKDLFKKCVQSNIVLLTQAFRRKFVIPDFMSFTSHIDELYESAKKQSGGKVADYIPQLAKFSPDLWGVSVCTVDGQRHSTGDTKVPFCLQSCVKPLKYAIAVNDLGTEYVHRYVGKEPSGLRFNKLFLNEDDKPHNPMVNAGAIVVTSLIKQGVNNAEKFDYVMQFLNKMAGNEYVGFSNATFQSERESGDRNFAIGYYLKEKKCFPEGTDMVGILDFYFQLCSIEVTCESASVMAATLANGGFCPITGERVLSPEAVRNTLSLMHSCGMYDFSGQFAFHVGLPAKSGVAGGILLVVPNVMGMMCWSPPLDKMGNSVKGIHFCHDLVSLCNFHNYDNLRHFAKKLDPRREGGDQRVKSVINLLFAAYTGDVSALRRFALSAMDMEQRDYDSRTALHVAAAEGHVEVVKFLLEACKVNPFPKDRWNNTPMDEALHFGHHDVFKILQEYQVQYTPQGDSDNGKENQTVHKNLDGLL
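Coupled fluorescence readout: glutamate oxidase/HRP/Amplex Red detect glutamate formed by hKGA from L-glutamine (1 mM solution added). Buffer 45 mM KH2PO4 pH 8.2, 0.02% Tween-20; reads at t0 and 30 min RT.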
BAZ2B inh – inhibitors of human BAZ2B bromodomain | Q9UIF8 | AlphaScreen BAZ2B-H3K14Ac peptide displacement | Potency, µM (series often up to 114 µM), without a hit: top-dose activity change, negative = inhibition, actives largely listed as inhibitors | 360,000 tested, 4.4% active; note: % is set by controls: 0 for no effect and ±100 for the full control effect; nearly all actives have a fitted effect of over 60% in size
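BAZ2B 50 nM plus b-H3(5-23)K14Ac 50 nM, PBS pH 7.4/0.01% Tween-20, 30 min RT; compound added (max 110 uM), 30 min RT; streptavidin donor/Ni-chelate acceptor beads 10 ug/mL final, 20 min dark; AlphaScreen read.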
JMJD2A Tudor inh – blocks the human JMJD2A Tudor domain | O75164 | AlphaScreen JMJD2A-Tudor / H3K4me3 peptide binding | Potency, µM (titrated, usually from 114 µM), for inactives: top-dose activity change, negative = inhibition, most hits filed as inhibitors | 390,000 tested, 4.4% active | AID 504339; note: % is set by controls: 0 for no effect and ±100 for the full control effect; nearly all actives have a fitted effect of over 50% in size
* hit, by the source's call; ? = inconclusive; · = not tested or not shown; [ ] = remark or other dose. Hits are enriched below; roughly 10% of the tested compounds scored in any of these assays. Calls come from the whole dose curve; as a rule, active = well fitted curve in the direction sought with a large enough effect; inconclusive = small, poorly fitted or top-dose-only effect, or another doubt; inactive = no such curve, though single readings can be large; an effect the other way counts as inactive or inconclusive. Potency is the fitted concentration of half-maximal effect.

SMILES	HP1b binding inh	G9a inh	GLS inh	BAZ2B inh	JMJD2A Tudor inh
O=c1cc(CCl)nc2sc3ccccc3n12	-14%	?	-21%	50µM*	50µM*
Cc1[nH]n(-c2ccccc2)c(=O)c1N=Nc1cccc(S(=O)(=O)N2CCOCC2)c1	?	-1%	7%	-2%	56µM*
Cc1ccc(C(=O)C2=C(O)C(=O)N(Cc3cccnc3)C2c2ccc(Cl)c(Cl)c2)o1 (configuration not stated)	32%	?	21%	4%	-22%
COc1ccc(S(=O)(=O)Nc2ccccc2C(=O)NCc2ccco2)cc1	-18%	14µM*	17%	?	-12%[11.4 µM]
O=c1[nH]c(=S)[nH]nc1Cc1ccccc1	28%	40µM*	-5%	-7%	?
O=C(O)CC(Cn1[nH]nnc1=S)c1ccccc1 (configuration not stated)	13%	8.9µM*	0%	?	50µM*
COc1ccc(C(=O)/C=C/Nc2ccc(S(=O)(=O)Nc3nc(C)cc(C)n3)cc2)c(OC)c1	-6%	·	-12%	-16%	-23%
CCOC(=O)c1n[nH]n(-c2cc(Cl)cc(Cl)c2)c1=O	43%	3%	2%	12%	7%
Cc1nc2sc(C(c3ccco3)N3CCN(C(c4ccccc4)c4ccccc4)CC3)c(O)n2n1 (configuration not stated)	-22%	25µM*	0%	?	50µM*
CCOc1ccc(CC(=O)Nc2c3c(nn2C(C)(C)C)CS(=O)(=O)C3)cc1	19%	79µM*	3%	-14%	-3%
COc1cccc(C(=O)Nc2sc3c(c2C#N)CCN(C(C)=O)C3)c1	?	5µM*	3%	·	-30%
C=CCN1CCc2nc(N)sc2CC1	18%	16µM*	38%	-3%	-14%
CCC(C(=O)NCc1ccco1)n1nc(-c2ccc(OC)cc2)ccc1=O (configuration not stated)	-32%	?	-12%	50µM*	?
COc1ccccc1N(CC(=O)Nc1ccccc1F)S(C)(=O)=O	23%	-21%[59 µM]	-7%	1%	-2%
CCNC(=S)N1CCN(Cc2ccc3c(c2)OCO3)CC1	45%	-1%	1%	-5%	4%
Cc1c(Cl)ccc2c1NC(=O)[C@]21[C@@H]2C(=O)N(Cc3ccccc3)C(=O)[C@@H]2[C@@H]2CCCN21	3%	45µM*	-13%	-23%	11%[11.4 µM]
C=C(C)Cn1c2ccc(NC(=O)NCCc3ccccc3)cc2c(=O)n1C	·	·	0%	·	·
FC(F)(F)c1nc(=S)c2ccccc2[nH]1	?	67%	-19%	8%	50µM*
COc1ccc2c(c1)CCCC2NS(=O)(=O)OCC(Cl)(Cl)Cl (configuration not stated)	134%	·	0%	18%	31%
O=C1C2C3C=CC(C3)C2C(=O)N1CN(Cc1ccccc1)CN1C(=O)C2C3C=CC(C3)C2C1=O (configuration not stated)	15%	-3%[59 µM]	-2%	18%	-4%
CC(=O)c1cccc(OC(=O)c2ccc3c(=O)n4c(nc3c2)CCC4)c1	19%	7.1µM*	-4%	-38%	-14%
COc1ccc(OCCCC(=O)NNC(=O)CCN2CCN(c3ccccc3)CC2)cc1	33%	·	16%	?	-10%
CCOc1ccc(S(=O)(=O)Nc2nc3ccccc3nc2Nc2ccc(OC)cc2)cc1	18%	1%[59 µM]	3%	-21%	-25%
Cc1cc(C)c(C)c(OCCNCc2ccccc2)c1	-8%	11µM*	-2%	20µM*	3.5µM*
Cc1[nH]c2ccccc2c1C(=O)CN1C(=O)NC(C)(c2ccc(Cl)cc2Cl)C1=O (configuration not stated)	24%	4%[59 µM]	-11%	-29%	-28%
SMILES	HP1b binding inh	G9a inh	GLS inh	BAZ2B inh	JMJD2A Tudor inh
O=C(CSc1nc2ccccc2n1CCc1ccccc1)N1CCOCC1	39%	50µM*	-14%	6%	-3%
CCN(CC)S(=O)(=O)c1ccc(Cl)c(C(=O)NCc2ccccc2Cl)c1	62%	11%[59 µM]	-5%	-5%	2%
CCOC(=O)c1ccc(N2CCN(c3cc(C)ccc3C)CC2)c(N)c1	3%	45µM*	1%	?	?
CC(=O)N(c1ccc2oc(=O)sc2c1)S(=O)(=O)c1ccccc1	5%	25µM*	4%	?	-2%[11.4 µM]
COc1ccc(S(=O)(=O)N2Cc3ccccc3CC2C(=O)Nc2ccc(C)cc2)cc1OC (configuration not stated)	11%	-16%[59 µM]	-2%	-1%	-23%
COc1ccccc1CNc1ccc2nnc(CCNC(=O)c3ccc(C)cc3)n2n1	23%	-7%	-1%	-13%	-7%
Cc1cc2nc3c(=O)[nH]c(=O)nc-3n(CC(O)C(O)C(O)CO)c2cc1C (configuration not stated)	·	6.3µM*	8%	·	·
O=C(NNc1ccc([N+](=O)[O-])cc1)C1CC1c1ccccc1 (configuration not stated)	-19%	10µM*	20%	-38%	-11%
Cc1ccc(S(=O)(=O)N2CCC(C(=O)Nc3cc(C(F)(F)F)ccc3N3CCOCC3)CC2)cc1C	-2%	13%[0.501 µM]	0%	-4%	-13%
O=C(COC(=O)c1cccc(C(=O)OCC(=O)NC2CC2)n1)NC1CC1	9%	14µM*	-3%	·	?
Oc1ccccc1-c1nnc(COc2ccc(Cl)cc2Cl)o1	7%	?	25%	4%	40µM*
O=C(Cc1ccccc1F)N1CCC(c2nc3c(nnn3Cc3cccc(Cl)c3)c(=O)[nH]2)CC1	-1%	-38%[59 µM]	1%	-17%	-27%
Nc1ccccc1Nc1cc(-c2ccccc2)nn1-c1ccccc1	?	32µM*	5%	35µM*	32µM*
CCOc1ccccc1Nc1nc(-c2sc(NC(=O)c3ccco3)nc2C)cs1	?	?	15%	-31%	-30%
O=C(CN1CCN(S(=O)(=O)c2ccccc2)CC1)Nc1ccnn1C1CCCC1	54%	0%[2.33 µM]	-2%	2%	-4%
Cc1cccc(/N=C/c2sc3ccccc3c2O)n1	?	32µM*	9%	?	?
O=S1(=O)C[C@@H](O)[C@@H](Nc2ccc(Cl)cc2)C1	21%	-41%[2.33 µM]	37%	4%	-19%
